Shown is part of a subset that was picked to be rich in the strongest signals.
Columns and labels:
Experiment in all cases: glycan array binding signal (z-score within array); higher = stronger binding
Details in all cases: glycan notation: IUPAC condensed, linker removed
[1] = target: Fuc(a1-2)Gal(b1-4)[Fuc(a1-3)]GlcNAc
How it was run: (§1)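 Arrays were curated from the Consortium for Functional Glycomics database, 3228 in total, and kept only where the protein sequence was available. Binding is expressed as a within-array Z-score. This score was averaged across arrays of the same protein sequence at different concentrations or buffers and across linkers, and negative values can be read as non-binding.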

[2] = target: Fuc(a1-2)[Gal(a1-3)]Gal(b1-3)GlcNAc(b1-2)Man(a1-3)[Fuc(a1-2)[Gal(a1-3)]Gal(b1-3)GlcNAc(b1-2)Man(a1-6)]Man(b1-4)GlcNAc(b1-4)GlcNAc
How it was run: as §1

[3] = target: Fuc(a1-2)[Gal(a1-3)]Gal(b1-4)[Fuc(a1-3)]GlcNAc
How it was run: as §1

[4] = target: Fuc(a1-2)[GalNAc(a1-3)]Gal
How it was run: as §1

[5] = target: Fuc(a1-2)[GalNAc(a1-3)]Gal(b1-4)[Fuc(a1-3)]GlcNAc
How it was run: as §1

[6] = target: Fuc(a1-3)[Gal(b1-4)]GlcNAc(b1-2)Man(a1-3)[Fuc(a1-3)[Gal(b1-4)]GlcNAc(b1-2)Man(a1-6)]Man(b1-4)GlcNAc(b1-4)GlcNAc
How it was run: as §1

[7] = target: Fuc(a1-3)[Gal(b1-4)]GlcNAc(b1-2)Man(a1-3)[Fuc(a1-3)[Gal(b1-4)]GlcNAc(b1-2)Man(a1-6)]Man(b1-4)GlcNAc(b1-4)[Fuc(a1-6)]GlcNAc
How it was run: as §1

[8] = target: Fuc(a1-3)[Gal(b1-4)]GlcNAc(b1-4)Gal(b1-4)[Fuc(a1-3)]GlcNAc
How it was run: as §1

[9] = target: Gal(a1-3)Gal(b1-4)GlcNAc(b1-2)Man
How it was run: as §1

[10] = target: Gal(a1-3)Gal(b1-4)GlcNAc(b1-3)GalNAc
How it was run: as §1

[11] = target: Gal(b1-3)Gal(b1-4)GlcNAc
How it was run: as §1

[12] = target: Gal(b1-3)GlcNAc(b1-2)[Gal(b1-3)GlcNAc(b1-6)]Man(a1-6)[Gal(b1-3)GlcNAc(b1-2)Man(a1-3)]Man(b1-4)GlcNAc(b1-4)GlcNAc
How it was run: as §1

[13] = target: Gal(b1-4)GlcNAc(b1-2)Man(a1-3)[Gal(b1-4)GlcNAc(b1-2)Man(a1-6)][GlcNAc(b1-4)]Man(b1-4)GlcNAc(b1-4)[Fuc(a1-6)]GlcNAc
How it was run: as §1

[14] = target: Gal(b1-4)GlcNAc(b1-3)Gal(b1-4)GlcNAc(b1-3)Gal(b1-4)GlcNAc(b1-3)Gal(b1-4)GlcNAc(b1-2)Man(a1-3)[Gal(b1-4)GlcNAc(b1-3)Gal(b1-4)GlcNAc(b1-3)Gal(b1-4)GlcNAc(b1-3)Gal(b1-4)GlcNAc(b1-2)Man(a1-6)]Man(b1-4)GlcNAc(b1-4)[Fuc(a1-6)]GlcNAc
How it was run: as §1

[15] = target: Gal(b1-4)GlcNAc(b1-3)Gal(b1-4)GlcNAc(b1-3)Gal(b1-4)GlcNAc(b1-3)Gal(b1-4)GlcNAc(b1-2)[Gal(b1-4)GlcNAc(b1-3)Gal(b1-4)GlcNAc(b1-3)Gal(b1-4)GlcNAc(b1-3)Gal(b1-4)GlcNAc(b1-6)]Man(a1-6)[Gal(b1-4)GlcNAc(b1-3)Gal(b1-4)GlcNAc(b1-3)Gal(b1-4)GlcNAc(b1-3)Gal(b1-4)GlcNAc(b1-2)Man(a1-3)]Man(b1-4)GlcNAc(b1-4)[Fuc(a1-6)]GlcNAc
How it was run: as §1

[16] = target: Gal(b1-4)GlcNAc(b1-3)Gal(b1-4)GlcNAc(b1-3)Gal(b1-4)GlcNAc(b1-3)Gal(b1-4)GlcNAc(b1-3)Gal(b1-4)GlcNAc(b1-2)Man(a1-3)[Gal(b1-4)GlcNAc(b1-3)Gal(b1-4)GlcNAc(b1-3)Gal(b1-4)GlcNAc(b1-3)Gal(b1-4)GlcNAc(b1-3)Gal(b1-4)GlcNAc(b1-2)Man(a1-6)]Man(b1-4)GlcNAc(b1-4)GlcNAc
How it was run: as §1

[17] = target: Gal(b1-4)GlcNAc(b1-3)Gal(b1-4)GlcNAc(b1-3)Gal(b1-4)GlcNAc(b1-3)Gal(b1-4)GlcNAc(b1-3)Gal(b1-4)GlcNAc(b1-2)Man(a1-3)[Gal(b1-4)GlcNAc(b1-3)Gal(b1-4)GlcNAc(b1-3)Gal(b1-4)GlcNAc(b1-3)Gal(b1-4)GlcNAc(b1-3)Gal(b1-4)GlcNAc(b1-2)Man(a1-6)]Man(b1-4)GlcNAc(b1-4)[Fuc(a1-6)]GlcNAc
How it was run: as §1

[18] = target: Gal(b1-4)GlcNAc(b1-6)GalNAc
How it was run: as §1

[19] = target: Gal4S6S(b1-4)GlcNAc
How it was run: as §1

[20] = target: GalNAc(b1-4)GlcNAc
How it was run: as §1

[21] = target: GalNAc(b1-4)GlcNAc(b1-3)GalNAc(b1-4)GlcNAc
How it was run: as §1

[22] = target: GalNAc4S6S(b1-4)GlcNAc
How it was run: as §1

[23] = target: GalNAc6S(b1-4)GlcNAc
How it was run: as §1

[24] = target: Glc(a1-4)Glc(a1-4)Glc(a1-4)Glc
How it was run: as §1

[25] = target: GlcNAc(a1-4)Gal(b1-4)GlcNAc
How it was run: as §1

[26] = target: GlcNAc(b1-2)Man(a1-3)[GlcNAc(b1-2)Man(a1-6)]Man(b1-4)GlcNAc(b1-4)[Fuc(a1-6)]GlcNAc
How it was run: as §1

B1: HopZSSI-T (Helicobacter pylori), B5Z6D0 (protein)
chain: MGSSHHHHHHSSGLVPRGSHMENLYFQGEDNGFFISAGYQIGEAAQMVKNTGELKKLSDTYENLSNLLTNFNNLNQAVTNASSPSEINAAIDNLKANTQGLTGEKTNSPAYQAVYLALNAAVGLWNVIAYNVQCGPGNSSQQSVTFEGQPGHNSSSINCNLTGYNNGVSGPLSIDNFKQLNQAYQVLQQALKQGVPVLNNTNQKIEVKVTTQTNGQSSKETTTTTTTNDAQTLLQEASKMIDVLTTNCPWVNHNPGQNGGAPWGLIRQECVSGFATEFSAVTSMIKNAQEIVTQAQSLNANQNNQNAPQDFNPYTSADRAFAQNMLNHAQAQAKILELADQMKKDLNTIPSQFITNYLAACRIDGTTPSQGVTNNTWGAGCAYVEETITALNNSLAHFGTQAEQIKQSELLARTILDFRGSLSTLNSTYNSITTTASNTPNSPFLKNLISQSTNPNNPGGLQAVYQVNQSAYSQLLSATQELGHNPFRRIGLISSQT
- glycan array binding signal (z-score) [1]: -0.221
- glycan array binding signal (z-score) [2]: -0.111
- glycan array binding signal (z-score) [3]: 0.174
- glycan array binding signal (z-score) [4]: -0.229
- glycan array binding signal (z-score) [5]: -0.057
- glycan array binding signal (z-score) [6]: -0.248
- glycan array binding signal (z-score) [7]: -0.378
- glycan array binding signal (z-score) [8]: -0.536
- glycan array binding signal (z-score) [9]: -0.247
- glycan array binding signal (z-score) [10]: -0.615
- glycan array binding signal (z-score) [11]: -0.409
- glycan array binding signal (z-score) [12]: 0.014
- glycan array binding signal (z-score) [13]: -0.305
- glycan array binding signal (z-score) [14]: 1.74
- glycan array binding signal (z-score) [15]: 0.699
- glycan array binding signal (z-score) [16]: 2.12
- glycan array binding signal (z-score) [17]: 1.86
- glycan array binding signal (z-score) [18]: 1.25
- glycan array binding signal (z-score) [19]: -0.807
- glycan array binding signal (z-score) [20]: 2.32
- glycan array binding signal (z-score) [21]: 0.498
- glycan array binding signal (z-score) [22]: 3.87
- glycan array binding signal (z-score) [23]: 9.12
- glycan array binding signal (z-score) [24]: -0.263
- glycan array binding signal (z-score) [25]: 0.109
- glycan array binding signal (z-score) [26]: 0.081

— the supplement of paper PMC8728848
